Measured values taken from the supplement of paper PMC10849652.
The full data set covers some 7,900 targets. This sample favours those with a hit. About 0.6% of all pairs of compound and target were hits.

Assays:
Assay in all cases: log2 fold change, soluble protein after heating vs DMSO (PISA); higher = thermal stabilisation; K562 cells, 10 uM, 30 min; active = over 0.2 and 3.5 SD of the protein, either way, in both replicates (recomputed)
[1] = compound: CN1CCN(CCOc2cc(OC3CCOCC3)c3c(Nc4c(Cl)ccc5c4OCO5)ncnc3c2)CC1 [saracatinib]
How it was run: (§1)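 Thermal stability values are relative to control samples and come from duplicates. They are expressed as log2 fold changes. For measurement, K562 cells (2×10^6 cells/mL) received 10 μM compound for 30 min, and aliquots were heated for 3 min over 48°C-58°C, pooled, and extracted at 4°C in PBS with 0.5% NP-40. Soluble protein, the supernatant after 21,000xg for 90 min, was quantified by TMTpro 16plex LC-MS/MS with equalised channel sums.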

[2] = compound: CN1CCN(c2nc(C3=C(c4c[nH]c5ccccc45)C(=O)NC3=O)c3ccccc3n2)CC1 [sotrastaurin]
How it was run: as §1

[3] = compound: CN1CC[C@H](c2c(O)cc(O)c3c(=O)cc(-c4ccccc4Cl)oc23)[C@H](O)C1 [alvocidib]
How it was run: as §1

[4] = compound: CN1CCc2c(c3ccccc3n2Cc2ccc(C(=O)NO)cc2)C1 [Tubastatin A]
How it was run: as §1

[5] = compound: CNC(=O)C1=CC=CC=C1NC2=NC(=NC=C2Cl)NC3=C(C=C(C=C3)N4CCOCC4)OC
How it was run: as §1

[6] = compound: CNC(=O)c1ccc(Nc2ncc(C(F)(F)F)c(NCc3nccnc3N(C)S(C)(=O)=O)n2)cc1 [defactinib]
How it was run: as §1

[7] = compound: CNCc1ccc(-c2[nH]c3cc(F)cc4c3c2CCNC4=O)cc1 [rucaparib]
How it was run: as §1

[8] = compound: CNc1nc(-c2ccc3c(N)n[nH]c3c2)cc(N2C[C@@H](C(=O)NC3CCCCC3)CC[C@H]2C)n1
How it was run: as §1

[9] = compound: COC(=O)N[C@@H](C)CNc1nccc(-c2cn(C(C)C)nc2-c2cc(Cl)cc(NS(C)(=O)=O)c2F)n1 [encorafenib]
How it was run: as §1

[10] = compound: COC(=O)[C@H](CCSC)NC(=O)C1=C(C=C(C=C1)NC[C@H](CS)N)C2=CC=CC=C2
How it was run: as §1

[11] = compound: COC1=CC=C(C=C1)CN2C=CC3=C2C=C(C=C3)C(=O)NO
How it was run: as §1

[12] = compound: CON(C)C(=O)N1N=C(c2cc(F)ccc2F)S[C@@]1(CCCN)c1ccccc1 [filanesib]
How it was run: as §1

[13] = compound: CO[C@H]1C[C@@H]2CC[C@@H](C)[C@@](O)(O2)C(=O)C(=O)N2CCCC[C@H]2C(=O)O[C@H]([C@H](C)C[C@@H]2CC[C@H](n3cnnn3)[C@H](OC)C2)CC(=O)[C@H](C)/C=C(\C)[C@@H](O)[C@@H](OC)C(=O)[C@H](C)C[C@H](C)/C=C/C=C/C=C/1C [zotarolimus]
How it was run: as §1

[14] = compound: COc1cc(C(=O)O)ccc1NC(=O)[C@@H]1N[C@@H](CC(C)(C)C)[C@](C#N)(c2ccc(Cl)cc2F)[C@H]1c1cccc(Cl)c1F [idasanutlin]
How it was run: as §1

[15] = compound: COc1cc(Nc2ncc3c(n2)-c2ccc(Cl)cc2C(c2c(F)cccc2OC)=NC3)ccc1C(=O)O [alisertib]
How it was run: as §1

[16] = compound: COc1cc2nc(-c3cc(F)ccc3O)nc(N[C@@H]3CNC[C@H]3C(C)(C)O)c2cc1OC
How it was run: as §1

[17] = compound: COc1cc2ncnc(Nc3ccc(F)c(Cl)c3)c2cc1OCCCN1CCOCC1 [gefitinib]
How it was run: as §1

[18] = compound: COc1cccc2cc(-c3nc([C@H]4CC[C@H](C(=O)O)CC4)n4ncnc(N)c34)[nH]c12
How it was run: as §1

[19] = compound: CS(=O)(=O)CCNCc1ccc(-c2ccc3ncnc(Nc4ccc(OCc5cccc(F)c5)c(Cl)c4)c3c2)o1 [lapatinib]
How it was run: as §1

[20] = compound: CS(=O)(=O)N1CCN(Cc2cc3nc(-c4cccc5[nH]ncc45)nc(N4CCOCC4)c3s2)CC1 [pictilisib]
How it was run: as §1

Measured: log2 fold change

PRMT7 (UniProt Q9NVM4)
UniProt Q9NVM4, sequence (Q9NVM4 whole entry, looked up): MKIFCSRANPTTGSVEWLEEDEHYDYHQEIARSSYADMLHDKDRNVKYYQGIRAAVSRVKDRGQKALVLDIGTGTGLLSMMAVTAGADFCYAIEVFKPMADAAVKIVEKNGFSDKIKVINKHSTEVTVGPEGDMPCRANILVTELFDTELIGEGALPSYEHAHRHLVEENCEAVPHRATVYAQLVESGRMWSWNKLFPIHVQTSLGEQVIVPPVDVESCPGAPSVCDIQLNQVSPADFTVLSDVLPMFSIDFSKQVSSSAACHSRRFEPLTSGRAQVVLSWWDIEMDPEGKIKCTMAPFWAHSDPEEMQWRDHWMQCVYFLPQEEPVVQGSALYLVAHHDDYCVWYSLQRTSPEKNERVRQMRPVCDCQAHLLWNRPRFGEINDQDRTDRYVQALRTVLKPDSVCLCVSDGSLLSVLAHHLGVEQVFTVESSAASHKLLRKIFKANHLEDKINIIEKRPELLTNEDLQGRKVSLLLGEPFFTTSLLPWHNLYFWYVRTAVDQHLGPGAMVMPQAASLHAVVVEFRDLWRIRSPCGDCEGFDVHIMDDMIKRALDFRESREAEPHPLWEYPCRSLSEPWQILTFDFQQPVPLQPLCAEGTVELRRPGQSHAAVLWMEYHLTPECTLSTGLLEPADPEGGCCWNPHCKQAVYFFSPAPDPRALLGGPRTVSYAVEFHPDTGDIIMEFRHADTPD
inactive: [1] -0.02 | [2] -0.124 | [3] -0.219 | [4] 0.088 | [5] 0.004 | [6] -0.086 | [7] 0.008 | [8] 0.031 | [9] 0.112 | [10] -0.04 | [11] -0.174 | [12] -0.072 | [13] -0.008 | [14] -0.004 | [15] -0.073 | [16] -0.037 | [17] 0.05 | [18] -0.018 | [19] 0.026 | [20] -0.009

PRKAG1 isoform 3 (UniProt P54619)
UniProt P54619, sequence (P54619 whole entry, looked up): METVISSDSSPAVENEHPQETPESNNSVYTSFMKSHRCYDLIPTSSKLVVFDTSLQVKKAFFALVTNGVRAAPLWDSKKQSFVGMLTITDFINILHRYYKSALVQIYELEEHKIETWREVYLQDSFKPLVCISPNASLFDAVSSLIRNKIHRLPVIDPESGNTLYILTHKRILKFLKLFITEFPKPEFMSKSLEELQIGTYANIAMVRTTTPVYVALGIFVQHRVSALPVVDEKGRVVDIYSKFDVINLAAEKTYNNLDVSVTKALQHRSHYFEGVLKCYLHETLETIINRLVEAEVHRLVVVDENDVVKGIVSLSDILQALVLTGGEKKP
inactive: [1] -0.016 | [2] 0.04 | [3] -0.062 | [4] 0.01 | [5] -0.184 | [6] -0.081 | [7] -0.005 | [8] -0.026 | [9] 0.026 | [10] -0.014 | [11] -0.02 | [12] -0.036 | [13] 0 | [14] -0.004 | [15] 0.022 | [16] 0.008 | [17] 0.002 | [18] 0.049 | [19] -0.055 | [20] -0.037

PDCD6IP (UniProt Q8WUM4)
UniProt Q8WUM4, sequence (Q8WUM4 whole entry, looked up): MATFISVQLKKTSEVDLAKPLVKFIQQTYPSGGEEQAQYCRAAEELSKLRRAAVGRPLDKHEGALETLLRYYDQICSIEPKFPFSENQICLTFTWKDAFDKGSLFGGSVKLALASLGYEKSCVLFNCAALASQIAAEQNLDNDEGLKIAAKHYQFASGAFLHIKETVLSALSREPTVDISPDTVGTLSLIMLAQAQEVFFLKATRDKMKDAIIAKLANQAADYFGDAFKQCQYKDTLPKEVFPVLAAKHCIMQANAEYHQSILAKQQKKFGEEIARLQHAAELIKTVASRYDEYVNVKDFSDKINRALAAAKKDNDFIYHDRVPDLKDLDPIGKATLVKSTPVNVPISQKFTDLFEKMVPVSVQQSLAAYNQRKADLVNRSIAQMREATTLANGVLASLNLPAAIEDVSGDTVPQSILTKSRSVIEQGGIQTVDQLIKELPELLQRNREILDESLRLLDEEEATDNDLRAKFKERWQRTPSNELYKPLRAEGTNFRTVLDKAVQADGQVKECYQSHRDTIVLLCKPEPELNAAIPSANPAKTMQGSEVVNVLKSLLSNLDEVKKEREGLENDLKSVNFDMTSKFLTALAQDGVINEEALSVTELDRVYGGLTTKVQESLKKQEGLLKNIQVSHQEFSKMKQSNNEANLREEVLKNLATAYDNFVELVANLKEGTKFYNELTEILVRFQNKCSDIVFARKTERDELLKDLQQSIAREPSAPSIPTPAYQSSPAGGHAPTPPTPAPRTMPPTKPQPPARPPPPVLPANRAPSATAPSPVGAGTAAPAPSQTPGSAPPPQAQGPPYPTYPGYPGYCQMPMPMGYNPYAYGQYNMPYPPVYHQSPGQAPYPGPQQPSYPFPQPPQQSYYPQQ
inactive: [1] -0.11 | [2] -0.227 | [3] -0.132 | [4] 0.048 | [5] 0.034 | [6] -0.141 | [7] 0.119 | [8] 0.055 | [9] 0.138 | [10] -0.048 | [11] 0.105 | [12] -0.022 | [13] 0.079 | [14] -0.018 | [15] 0.045 | [16] 0.022 | [17] 0.06 | [18] -0.118 | [19] -0.04 | [20] 0.009
